These results are taken from PubChem BioAssay (EPA / NIEHS).

Values joined by “and” are separate entries in the source; they are usually repeats but may differ in a detail not shown here. Equal entries are not always repeated. Active and inactive are the calls of the source. The calls were made as follows: active = hit-call score of the fitted dose curve at least 0.9, where 1 is the maximum; inactive = score below 0.9.

The experiment in a line: ATG_ERE_CIS: Attagene CIS-FACTORIAL HepG2 Assay for Estrogen Response Element (ERE) (AID 2282940). The note with it: HepG2 ERE cis-reporter, Attagene RNA transcript; actives raise or lower the signal. As to the method:
ATG_CIS is a cell-based, multiplexed-readout assay that uses HepG2, a human liver cell line, with measurements taken at 24 hours after chemical dosing in a 24-well plate.ATG_ERE_CIS is one of 52 assay component(s) measured or calculated from the ATG_CIS assay. It is designed to make measurements of mRNA induction, a form of inducible reporter, as detected with fluorescence intensity signals by Reverse transcription polymerase chain reaction (RT-PCR) and Capillary electrophoresis technology.Data from the assay component ATG_ERE_CIS was analyzed into 1 assay endpoint. This assay endpoint, ATG_ERE_CIS, was analyzed with bidirectional fitting relative to DMSO as the negative control and baseline of activity. Using a type of inducible reporter, measures of mRNA for gain or loss-of-signal activity can be used to understand the reporter gene at the transcription factor-level as they relate to the gene ESR1. Furthermore, this assay endpoint can be referred to as a primary readout, because this assay has produced multiple assay endpoints where this one serves a reporter gene function. To generalize the intended target to other relatable targets, this assay endpoint is annotated to the nuclear receptor intended target family, where the subfamily is steroidal.
Human liver HepG2 cells are transiently transfected with multiple reporter transcription units (MRTUs) in 6-well plates using FuGene 6 reagent (Roche; 3 ml FuGene/1 mg DNA). The MRTU constructs are regulated by a cis-regulating element (promoter). […] A major difference between the CIS and TRANS system is that in CIS activities of endogenous TFs are measured, whereas the TRANS assay evaluates changes in activities of exogenous, chimeric NR-Gal4 proteins. […] At the end of 24 hour incubation, total RNA was isolated using TriZol reagent (Invitrogen). The isolated RNA is then reverse-transcribed using oligo(dT) primer and Mo-MLV reverse transcriptase (Invitrogen) with DNAse I (Ambion) treatment for 30 min. The one-tenth of the produced cDNA was amplified by PCR using Taq DNA polymerase (Invitrogen) and two reporter sequence-specific primers. The PCR products were fluorescently labeled by primer extension with 6-arboxyfluorescein (6-FAM) 5'-labeled reporter sequence-specific primer (2 min at 95 C, 20 s at 68 C and 10 min at 72 C) and these products were digested with 5U of HpaI (New England Biolabs) for 2h at 37 C. The fragments were purified using Qiaquick PCR columns (Qiagen), analyzed on an ABI 3130xL genetic analyzer (Applied Biosystems) with peak positions identified by using a set of X-rhodamine (ROX)-labeled MapMarker1000 molecular weight standards (BioVentures). The raw capillary electrophoresis data was processed using Attagraph software (Attagene).
On to `CCCCCc1ccc(O)cc1`, for which the AC50 (in general, the midpoint of the concentration-response curve, whichever way the signal moves) was 2.4 µM (active).

Regarding `FC(F)(F)C1(F)C(F)(F)C(F)(F)C(F)(F)C(F)(C(F)(F)F)C1(F)F` (stereo not given), the compound was classed as inactive.

As to `OCC1CCC(CO)CC1` (stereo not given), the AC50 was 23.2 µM (active).

Turning to `COC1=CC(=O)C[C@@H](C)[C@]12Oc1c(Cl)c(OC)cc(OC)c1C2=O`, the result was inactive.

Turning to `CC1CCC(C(=O)O)CC1` (stereo not given), the AC50 was 30.5 µM (active).

With `O=C(OC(=O)C(F)(F)C(F)(F)F)C(F)(F)C(F)(F)F`, the call was inactive.

For the compound `Cc1cc(=O)oc2cc(O)ccc12`, the AC50 was 41.8 µM (active) and 58.5 µM (active).

As for `CCC(C)c1nccnc1OC` (stereo not given), the result was inactive.

As for `O=P(O)(O)CCC(F)(F)C(F)(F)C(F)(F)C(F)(F)C(F)(F)C(F)(F)C(F)(F)C(F)(F)F`, the compound was classed as inactive.

For the compound `CC1CCC(CO)CC1` (stereo not given), the half-maximal activity concentration (AC50) is 20 µM (active) and 27.1 µM (active).

For the compound `CCN(CCC#N)c1ccccc1`, the outcome was inactive.

Consider `FC(OC(F)(F)C(F)(F)C(F)(F)F)C(F)(F)F` (stereo not given), for which the call was inactive.

For the compound `C=CC(=C)CC/C=C(\C)CCC=C(C)C`, the compound was called inactive.

Take `Cc1ccc(N=Nc2c(O)ccc3ccccc23)c(C)c1`: the AC50 is 5.07 µM (active).

Take `FC1(F)C=CC(F)(F)C1(F)F`: the call was inactive.

As to `Brc1ccc(Oc2ccc(Br)cc2Br)cc1`, the call was inactive.

As to `C[N+](C)(CCCNS(=O)(=O)CCC(F)(F)C(F)(F)C(F)(F)C(F)(F)C(F)(F)C(F)(F)F)CC(=O)[O-]`, the AC50 is 0.0122 µM (active).

In the case of `O=C(C=C(O)C(F)(F)F)C(F)(F)F`, the call was inactive.

For `COc1ccccc1NC(=O)c1cc2ccccc2cc1O`, the result was inactive.

As to `CCOC(OCC)C(=O)c1ccccc1`, the AC50 was 77.6 µM (active).

Turning to `C=CC(=O)OCC(CO)(COCC(COC(=O)C=C)(COC(=O)C=C)COC(=O)C=C)COC(=O)C=C`, the outcome was inactive.

In the case of `CCO[Si](CCC1CCC2OC2C1)(OCC)OCC` (stereo not given), the call was inactive.

As for `NNc1nc(-c2ccc([N+](=O)[O-])cc2)cs1`, the result was inactive.

Consider `FCOC(C(F)(F)F)C(F)(F)F`, for which the compound was classed as inactive.

For the compound `O=CC(F)(F)C(F)(F)C(F)(F)C(F)F`, the outcome was inactive.

With `Cc1cc(Cc2cc(C)cc(C(C)(C)C)c2O)c(O)c(C(C)(C)C)c1`, the call was inactive.

For the compound `c1cc[nH]c1`, the compound was called inactive.

As for `O=C(Nc1ccc(Cl)c(Cl)c1)c1cc(Cl)cc(Cl)c1O`, the outcome was inactive.

For `O=C(O)CCC(F)(F)C(F)(F)C(F)(F)C(F)(F)C(F)(F)F`, the compound was classed as inactive.

As for `CC1CNCC(C)O1` (stereo not given), the compound was classed as inactive.

As to `CC[N+](CC)(CC)Cc1ccccc1`, the result was inactive.

In the case of `CC(C)(c1ccc(Oc2ccc(N)cc2)cc1)c1ccc(Oc2ccc(N)cc2)cc1`, the compound was classed as inactive.

In the case of `O=CC(F)(F)C(F)(F)C(F)(F)F`, the outcome was inactive.

For the compound `O=C1OC(=O)c2cc(-c3ccc4c(c3)C(=O)OC4=O)ccc21`, the result was inactive.

`O=C1OC(=O)C(F)(F)C1(F)F`: the compound was called inactive.

Regarding `CCO[Si](C)(C)OCC`, the result was inactive.

With `FC(F)(F)C(F)(F)C(F)(F)Br`, the compound was classed as inactive.

Regarding `O=C(Nc1cccc([N+](=O)[O-])c1)c1cc2ccccc2cc1O`, the AC50 is 3.32 µM (active).

As for `Oc1c(Cl)cc(Cl)cc1Sc1cc(Cl)cc(Cl)c1O`, the compound was classed as inactive.

For the compound `C=CC(=O)OCCN(CC)CC`, the outcome was inactive.
